Reference: PubChem BioAssay AID1347076 (National Center for Advancing Translational Sciences (NCATS), 2019)
The whole screen tested about 400,000 compounds, of which about 13,000 (3.2%) were called active. Not shown: some 18% with an inconclusive outcome. This is one part of a sample in which actives are shown more often than they occur. Values without a mark were called inactive. Calls follow the shape of the dose curve; as a rule, active = well fitted cell-killing curve with a large enough effect; inconclusive = small, poorly fitted or top-dose-only effect, or effect the other way; inactive = flat fitted curve, though single readings scatter.

assay: qHTS assay for MDR1-selective chemotherapeutics: Primary screen using the drug-selected MDR subline cells KB-V1; conditions: KB-V1 MDR cells viability, CellTiter-Glo, 72 h; series mostly up to 46.1 µM; activity change, negative = cytotoxicity: at the top concentration; also: nearly all actives have a fitted effect of over 60% in size
From the text: A prime difficulty in effectively treating cancer is the development of cellular resistance to multiple structurally unrelated anticancer drugs, a phenomenon known as multidrug resistance (MDR). […] Numerous strategies to overcome P-gp-mediated MDR have been explored, including the design of drugs that evade recognition and efflux, and development of inhibitors to block efflux and restore drug accumulation. […] An alternative approach is to exploit resistance by identifying drugs that target MDR cells over the non-resistant parental cells from which they were selected. […] The development of MDR1-selective agents represents a new strategy for resolving multidrug resistance, as it remains a long-standing clinical challenge for cancer chemotherapy.
Our goal is to identify compounds that selectively kill P-gp-expressing MDR cells. We will identify MDR1-selective compounds by comparing toxicity of compounds in the screening library against parental, drug-naive (KB-3-1) adenocarcinoma cells as well as their drug-selected MDR sub-line (KB-V1). The differential toxicity of compounds against these two cell lines will be used to identify MDR1-selective compounds, whose cytotoxicity is potentiated, rather than diminished, by P-gp expression. This assay will be utilized to conduct a quantitative high-throughput screen (qHTS) in collaboration with the NIH Chemical Genomics Center to identify selective agents, and probe hits arising from the screen will be validated using secondary assays and characterized through a well-established follow-up research program. This screen was run against the entire NCGC library collection of about 400,000 compounds.
NIH Molecular Libraries Probe Production Network [MLPCN]
NIH Chemical Genomics Center [NCGC]
PI: Michael Gottesman, National Cancer Institute, NIH
Briefly, 5 microL of media containing either KB-V1 cells (columns 1-2, 4-48) are dispensed into Greiner white, treated solid-bottom 1536-well assay plates (media-only control is added to column 3). Compounds are then transferred via Kalypsys pin tool equipped with 1536-pin array (10 nL slotted pins, V&P Scientific, San Diego, CA). Following addition of compound, the plates are incubated at 37 degrees C for 72 hours. CellTiter-Glo (2.5 µL/well) is then added, and the plates are read in a ViewLux reader (Perkin-Elmer, clear luminescence filter, 1 second exposure, 1x binning) following a 10 minute incubation. All cells are dispensed in DMEM phenol-red free media containing 10% FBS.
Library plates were screened starting from the lowest and proceeding to the highest concentration. Vehicle-only plates, with DMSO being pin-transferred to columns 5-48, will be inserted uniformly at the beginning and the end of each library in order to monitor and record any shifts in the background, which can be affected by reagent dispensers or loss in enzyme activity over time. Screening data will be corrected, normalized, and concentration-effect relationships will be derived by using publicly-available NCGC, NCATS curve fitting algorithms (http://ncgc.nih.gov/pub/openhts).
% is scaled to controls: 0 for no effect and ±100 for the full control effect; potency is read from the fitted curve at half-maximal effect.

Point of comparison: `OCCNc1ncnc2oc(-c3ccco3)c(-c3ccco3)c12`, “activity change, negative = cytotoxicity” value -18.6%. Against it:
- COc1ccc(-c2[nH]nc(-c3ccccc3)c2-c2nc3ccccc3[nH]2)cc1 — higher, -2.23%
- COc1ccc(Br)cc1C(=O)NC(=S)Nc1cc(-c2nc3ccccc3[nH]2)ccc1C — the same, -18.6%
- CC1(Oc2cccc(F)c2)CCN(Cc2ccccc2OC(F)F)C1 (centres undefined) — higher, 5.33%
- COc1ccccc1-n1c(-c2ccc(C)cc2)cn2c3c(=O)n(C)c(=O)n(C)c3nc12 — higher, 27.5%
- COc1cccc(Cn2c(SCc3ccc(C(=O)N4CCCCC4)cc3)nc3ccncc32)c1 — higher, 13.1%
- O=C(Nc1ccc(NC(=O)c2cccs2)cc1)c1ccc2ccccc2c1 — higher, 1.68%
- O=C(Nc1ccccc1)c1ccc(NC(=O)c2cccs2)cc1 — higher, 0%
- C/C=C/c1ccc(OCC(=O)OCC(=O)Nc2c(C)nn(-c3ccccc3)c2C)c(OC)c1 — higher, 4.6%
- Cc1nn(-c2ccccc2)c(C)c1NC(=O)COC(=O)c1cc(Cl)ccc1O — higher, -4.72%
- C#CCN(C[C@H]1[C@H](OC(=O)NC2CCCC2)[C@H](OC(=O)NC2CCCC2)C[C@H]2C(=O)N(c3ccccc3)C(=O)[C@@H]12)S(=O)(=O)c1ccc(C)cc1 — higher, 11.7%
- C=CCn1c(SCC(=O)NCCCO)nc2sc3c(c2c1=O)CCC3 — higher, -0.705%
- CC1CCc2c(sc3nc4n(c(=O)c23)CCS4)C1 (centres undefined) — higher, -10.8%
- O=C(Nc1ccc(Cl)cc1)c1csc([C@H]2C[C@H](O)[C@@H](CO)O2)n1 — higher, -8.14%
- CCc1nnc2c3ccccc3nc(N3CCN(c4ccc(C)cc4C)CC3)n12 — higher, 11%
- Cc1ccc(S(=O)(=O)NCc2nc3ccccc3c(=O)n2N)cc1 — higher, 4.72%
- CCC1NC(=O)c2cccnc2-n2c1nc1ccc(C)cc1c2=O (centres undefined) — higher, -15.4%
- C(=C\c1ccccc1)/CSc1nnc(-c2cccnc2)n1Cc1ccco1 — higher, 0%
- CSCCC(c1nnnn1Cc1ccccc1)N1CCN(C/C=C/c2ccccc2)CC1 (centres undefined) — higher, -8.22%
- O=C(CNC(=O)N1CC(=O)Nc2ccccc21)Nc1ccc(Br)cc1F — higher, 10.8%
- Cc1ccc(C(C)C)cc1OCCN1CCCC1 — higher, 2.61%
- O=[N+]([O-])c1ccccc1OCCCCN1CCCCC1 — lower, -24.1%
- COc1ccccc1OCCCCCCN1CCN(C)CC1 — higher, 20.9%
- CN1CCN(CCCCOc2cccc3ccccc23)CC1 — higher, -7.19%
- CCNC(=O)C1(C)CCCN(C(=O)c2ccc3ccccc3n2)C1 (centres undefined) — higher, 5.07%
- Cc1ccccc1S(=O)(=O)NC(=O)C1(C)CCN1C(=O)C1(c2ccc(Cl)cc2)CC1 (centres undefined) — higher, 19.1%
- COc1ccccc1-n1c(-c2cc(-c3ccco3)[nH]n2)n[nH]c1=S — higher, 2.88%
- CSc1n[nH]c(-c2ccco2)n1 — higher, -8.81%
- COc1ccc(Nc2cc(C(=O)NCCCN(C)c3ccccc3)c3ccccc3n2)c(OC)c1 — higher, 3.15%
- COc1cc2nc(NCC(C)c3ccccc3)n3nc(-c4ccccc4)nc3c2cc1OC (centres undefined) — higher, -3.41%
- Cn1c(=O)c2c(n3c4ccccc4nc13)NC(=O)CC2c1cccc(Cl)c1 (centres undefined) — higher, 1.02%
- Cc1ccccc1NC(=O)Cn1c(=O)n(CC2CCC(C(=O)NCCc3ccccc3)CC2)c(=O)c2ccccc21 (centres undefined) — higher, -5.31%
- O=c1cc(N2CCCCC2)c(-c2ccccc2)nn1Cc1cccc(F)c1 — lower, -29.3%
- CCc1ccc(N(CC)C(=O)CCn2cnc3onc(-c4ccc(F)cc4)c3c2=O)cc1 — higher, 6.69%
- Cc1ccccc1-c1nc(CS(=O)(=O)CC(=O)Nc2cc(Cl)cc(Cl)c2)c(C)o1 — higher, 0%
- CN(C)c1nc(-c2cccnc2)nc(-c2ccc(Cl)cc2)c1C#N — lower, -19.1%
- CN(C)c1ccnc(Nc2ccc(F)cc2)c1C#N — higher, 4.23%
- COc1cc(OC)cc(C(=O)Nc2cc3nn(-c4ccccc4)nc3cc2Cl)c1 — higher, -16.8%
- O=C1c2ccccc2-c2ccccc2NC1O (centres undefined) — higher, 4.64%

With `Cc1ccc(-c2nc3ccccc3[nH]2)cc1N` the Potency was 10.3 µM (active).
For `CC(C)(C)c1ccc(C(=O)Nc2ccc3c(c2)CCCN3C(=O)c2cccs2)cc1`, the Potency was 20.6 µM (active).
With `Cc1nn(-c2ccccc2)c(C)c1NC(=O)COc1ccc(Cl)cc1Cl` the Potency was 2.31 µM (active).
With `C=CCn1c(SCc2c(C)noc2C)nc2sc3c(c2c1=O)CCC(C)C3` (centres undefined) the Potency was 4.61 µM (active).
In the case of `N=c1c2c(-c3ccccc3)c(-c3ccccc3)oc2ncn1Cc1ccco1`, the Potency is reported as 16.4 µM (active).
For `Cc1ccc(OCCCCN2CCCCC2)c(Br)c1`, the Potency was 16.4 µM (active).
With `Cc1ccc(C(C)(C)C)c(OCCCCN2CCCC2)c1` the Potency was 20.6 µM (active).
For `Cn1c(-c2ccco2)nc2cc3ccccc3cc21`, the Potency was 8.2 µM (active).
For `CCc1c(-c2ccc(F)cc2)ncn1Cc1cccc(-c2ccccc2)c1`, the Potency was 23.1 µM (active).
In the case of `CNc1nccc(-c2ccc(Cl)cc2)c1C#N`, the Potency is reported as 8.2 µM (active).
